# Laboratory results taken from the supplement of paper PMC11417369.
# Over roughly 25,000 sequences, “ln(normalized median fluorescence intensity)” has its median near 6.7; the highest 2% begin near 10. Only a selection was taken, and the highest values are over-represented in it overall.
# System: PfHDP1 homeodomain (GST-tagged)
# Assay: gcPBM binding intensity (ln(normalized median fluorescence intensity)); higher = stronger DNA binding
# In short: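 Each value is the highest Masliner-normalised natural-log median intensity across replicate spots of either orientation of a probe. The probes were primer-extended double-stranded 36-bp intergenic genomic sequences on an Agilent 4 × 180k array, alongside negative controls, exposed for 1 h to GST-tagged P. falciparum DNA-binding domains expressed in E. coli. Bound protein was picked up with Alexa488 anti-GST antibody and scanned at 488 nm.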
row,Sequence,gcPBM binding intensity (ln)
1,TATATATATATATTCACACATAAATATATGCACCCA [CACACA_site4263],11
2,AATTGTGCATTATATTGTACACGTGTTGTATATATT [XGTACX_site975],10.8
3,TTCTTAATATTGCATGCACACTATATAATAATTGAA [CACACA_site4720],9.18
4,ATATTTTACATATTTGCACACATATATTTAAATACA [CACACA_site4628],10.3
5,ACACATACACATTAGGTGCATATATTTCAATATTAC [GTGCAC_site9423],9.83
6,GTTGCACAATGTTACACACACAATATATATCGTTAA [CACACA_site1275],9.41
7,TGTCCAATTTATTGTGCACACCTCAAAAGTGGGTAA [CACACA_site3826],11.1
8,AAAAAAAAATATATATATATATATATATTTATGTAT [GTGCAC_negctrl_site483],6.92
9,TACGTAAATTCTAATACACACTATAGGATATTCTGC [CACACA_site7248],6.41
10,TTTTTTTTTTTTTTTGTGCACAATTATTTCAATTTT [GTGCAC_site9884],10.2
11,TAGTTTTTATATAGCACACATATTGTGATTATGTAT [CACACA_site1196],6.83
12,ATTAAAAATTATATTTTATAAAAATTAAAAGAAATA [CACACA_negctrl_site65],6.47
13,TTTTCATTTTTCTTTACACACATATATTTATTTATA [CACACA_site7119],7.15
14,TATAAAGATATAAATGCACACGTATTAAAAAAAAAA [CACACA_site8223],8.22
15,TAATTCACATTTTATACACACATTCGAACCTTTTTT [CACACA_site3341],6.88
16,TACAGATATTATTGCACACATATAAAATACCCCCAA [CACACA_site6014],10.4
17,GTGCTAAAAGTATATGCACACACATATATATGCACA [CACACA_site8472],10.6
18,ATCAACATCTAACATTGTACATGTGATGTGTAAAAG [XGTACX_site547],6.69
19,TTCTTAAGGAACGAACGTACAGAATAAAAAGTAAAA [XGTACX_site4294],6.61
20,AATCATATTAGTATGGTGCAACATATATAAATATAT,11
21,ATATCAACTGAATTGTATAGGCGATAAAAGAAAAAA [CACACA_negctrl_site1334],6.58
22,AATAATATTAACACACGTACAAAAGCAAACAACCAA [XGTACX_site7410],7.16
23,CCCTCCCCATGTTTAGTGCAAAAATATTTGAAATTG [GTGCAC_site9873],10
24,AAAAATATATATATATATATATATATATTATTTTTT [TGCATGCA_negctrl_site378],7

row,Sequence,gcPBM binding intensity (ln)
1,TAATATGAATATATATGTACATACAATTTGTTATAT [XGTACX_site5815],6.55
2,TTTTATTCCTTCTTTGCACACGTTTAAAAATATATA [CACACA_site2899],10.3
3,ATCGCGAAGTAGCATTCACACACAGCAAAATATATA [CACACA_site9162],6.65
4,ATTTTTTTCTTAGGAGTGCACTTATATTTATTTTAT,10.3
5,AAGCCTTAAAAGGAAAGTACGTATATATATATATAT [XGTACX_site8559],9.48
6,ATAAATATTGGGTGCACACACATAATATATATATAT [CACACA_site2272],10.5
7,TTTTTTTTTTTTTTGGTGCGATCTTTTAAATGATCC,6.48
8,TTAAAATTCAAAAAAAAAAATCAGAATATCAGAAAA [CACACA_negctrl_site1361],5.92
9,CTCTATAAATGCTGCACACACATTTAATTATTTAAG [CACACA_site2582],8.11
10,ATTTATAAAATTAATGCACACATCAGCATTTATAAA [CACACA_site1025],10.6
11,TTTTTTTCAATATTTGCACACGATTAAAATATTTAA [CACACA_site5266],10.6
12,CCATTAAGACACATTGCACACGTGCACCCATAGAAA [CACACA_site4388],10.2
13,ATATTTTATTTATATACACACACATATATATATTAT [CACACA_site8177],7.22
14,TATATCTTACTTTTTGCACACACTAATATTATTGTT [CACACA_site1640],10.1
15,TAATTATGCCAACACACACACACACCCAACTAAAAA [CACACA_site8823],6.96
16,TTACACATGAGAAAATGTACATATAATAAAATATGT [XGTACX_site904],6.52
17,AAATAATATGTAATCAAATTCACCAAACGAAAAAAA [TGCATGCA_negctrl_site33],6.59
18,TTCTGTATACGGTGTGCACACAATTAAAAAAAAAAA [CACACA_site1416],10.8
19,CATTTTTTTTTATAAATACACACGTACGGGTGCATA [CACACA_site1569],7.38
20,ACGCACGAAATAAATACATGCATATTGTAAAAATTA [TGCATGCA_site310],8.99
21,TAATAAAATATGTACGTGCACATAATTATACTAAAA,10.5
22,AAGAAAAAGACTTCATGAAAAAGAATTTTTTTAATT [TGCATGCA_negctrl_site473],5.86
23,ATTACATTTTTAATGCGTACTAAAAATGTATATAAG [XGTACX_site6384],6.6
24,AACAACTATTAATTTACACACATGTATATATTTTAC [CACACA_site3116],6.82

row,Sequence,gcPBM binding intensity (ln)
1,AATAGATTTTTATGCGTGCACACATTTAACAAAAAA,10.3
2,GAAATTAAAAAATTTATGCACACTTTAAAAAAAAAA [CACACA_site3769],9.28
3,TATATATATTTCCAGTGTACTTATTTTTTAATCAAT [XGTACX_site8220],6.7
4,AAAGTAGGCTTATATGCACACTTTGAAATATTATAA [CACACA_site5117],9.77
5,TTAATTATAAGAAAAAGTACTCATTACATTATAGAA [XGTACX_site678],6.12
6,AATAATAAAAAATATACACACATATATAAATAAATA [CACACA_site6164],6.35
7,TAACTTAATATTAATGCACACAATTTATATATATAT [CACACA_site3903],10.4
8,ATATATATATATATTGTGCACAAAAAAAAATAAGCA,10.7
9,TATAAAAATGTGTATGTACACACTTTATTTTTAATA [CACACA_site2532],6.38
10,ATTGGGTACAAATACACACACATATAAATATTAATA [CACACA_site7173],6.68
11,ATTTATATTACCCTTGCATGTAGGTGCAATTTTTTT [TGCATGCA_site757],10.5
12,TATATATTTTCTTTTGCACACTGTTTTCCTTTTTTT [CACACA_site2739],10.2
13,ATTATTTATTATTTCTGTACGTATAAAAATAACATT [XGTACX_site1671],6.67
14,TATGTGTATTTATTTGCATGTTGGTTGTATTTTTTC [TGCATGCA_site479],6.94
15,ATATAGAATATATTAACATGCAATAAGTAAAGGGGG [TGCATGCA_site1022],7.05
16,ACCACATTTTTTTTTGCATGTTGTTTAAAAAAAGGC [TGCATGCA_site137],6.74
17,ATATATATGTGAAAATCACACATTGCTTATCTGTAA [CACACA_site6044],6.3
18,TTTGTCTGCATACGCACACACGTGTACCATCTTATG [CACACA_site4784],7.89
19,GATGTTCATCACTACACACACAAAGAAATATAAATA [CACACA_site7294],6.57
20,TAAGATATAAAAAATGTGCACATTAAAGTATTAATT,10.5
21,ATATAAATATATTGCACACACAATTATTATTATTAT [CACACA_site7147],10.7
22,TAAATTTTAATATGCACACAAAATGTTATATTAAAA [CACACA_site4366],9.86
23,AAAATTAAAATAGTAATACACACTTCATAGGAAATG [CACACA_site1762],6.02
24,ATTTAATACAAATACACACACAAATATGTACCTATA [CACACA_site7718],7.02

row,Sequence,gcPBM binding intensity (ln)
1,TTATAATATATATAAAAGAAAAAAAATTATAATATA [CACACA_negctrl_site90],6.53
2,ATATATGTAATAAATAGTACACACACACATATATAT [XGTACX_site2817],7.35
3,CAAAACATTTTATCTACACACATATATAAATAAATA [CACACA_site3220],6.36
4,ATTCTATATATGTGCACACAAAAGATATATATATAT [CACACA_site2124],11.4
5,TCTTTATGTAAGGTCTTCCACAAAAAAATTAAAAAA [TGCATGCA_negctrl_site229],6.21
6,GACAATTATATGTAGGTGCATATACAAATTTTTTAA,9.14
7,TTCATGCTTATATGTGCACACACAAAAGAAAAGAAA [CACACA_site1656],10.8
8,ATCATCCAAGATCTTACACACATATTAAATAAATAA [CACACA_site1473],6.66
9,TAAATGTCCTTATTTGCACACACACCCATAAGAAAT [CACACA_site3185],10.4
10,TATTCTTACAAAAGTAGTACAATCATTCATATTTTT [XGTACX_site631],6.42
11,TATATATAAATATATGTGCACTTTTTATATTTATAT,9.06
12,TATTTATTTTTTTTTGTGCACTTAATATAATCTTAC,9.51
13,TTATATTTATAAAATTGTATACCCCTTCTAACTTTC [CACACA_negctrl_site250],6.7
14,ATAAATTTATATACTTGTACATATATATATTACATA [XGTACX_site6697],6.7
15,TTAATATTCCAGCTTTGTACATATATATATTATAAA [XGTACX_site7954],6.6
16,TTGGGTATTTTGTGCGCACACACATGCAAAAAGAAA [CACACA_site8299],9.63
17,CCATAAAAAGGATACACACACACACCGACATATATA [CACACA_site4653],6.89
18,AGAAAGAAAATATATACACACAAAAAAAAATATATA [CACACA_site1412],6.61
19,ATTTGTATATACATATGTACACATGTAGGCTCATAA [XGTACX_site1709],6.92
20,AGTAGTCTGGAGAAAAGTACACAGTATCTGGTAACA [XGTACX_site2034],6
21,TTTCTTCTGCATTATGCACACTATAATTCGTTAAAA [CACACA_site5568],10.5
